Screening data (PubChem)
ssDAF12 agonist: S. stercoralis DAF-12 activation, primary screen; HEK293 ssDAF-12/GRIP1 lit1-tk-luc reporter, luminescence; % of 3 µM dafachronic acid response; activation, % at 6.8 µM; actives 1% (n = 370,000);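 active = activation above the mean over all tested compounds plus 3 SD, cut at about 0.9% in these data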;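 also: 0% = DMSO-only wells and 100% = 3 µM delta7-dafachronic acid wells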
hgDAF-12 ag: activates the H. glycines DAF-12 receptor ligand-binding domain | HEK293 GAL4-hgDAF12 UAS-luciferase reporter, agonist luminescence; normalized to butyrate control | activation, % at 6.8 µM | actives 1.8% (n = 370,000) | AID 687014;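 active = activation above a cutoff set at the mean of all screened compounds plus 3 SD, cut at about 10% in these data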;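 also: 0% = DMSO wells and 100% = sodium butyrate wells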
DAX1 inh-1: DAX1 (NR0B1) inhibition, primary screen. actives 1.1% (n = 370,000). HEK293T StAR-luciferase reporter, SF-1/DAX-1 repression relief. inhibition, % at 6.8 µM;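 active = inhibition above the mean over all tested compounds plus 3 SD, cut at about 3.6% in these data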;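 also: 0% = DAX-1 cells with DMSO and 100% = cells lacking DAX-1 with DMSO; higher inhibition means more luminescence from relief of DAX-1 repression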
DAX1 inh-2: inhibits human nuclear receptor DAX1. actives 0.99% (n = 340,000). inhibition, % at 6.75 µM. HEK293 Gal4-DAX1 luciferase reporter, luminescence;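 active = inhibition above the mean over all tested compounds plus 3 SD, cut at about 4.2% in these data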;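 also: 0% = DAX1-transfected cells with DMSO and 100% = empty-vector control cells with DMSO; inhibition shows as a rise in luminescence from relieved DAX1 repression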
Target sequence (P51843 207-470 limits assumed): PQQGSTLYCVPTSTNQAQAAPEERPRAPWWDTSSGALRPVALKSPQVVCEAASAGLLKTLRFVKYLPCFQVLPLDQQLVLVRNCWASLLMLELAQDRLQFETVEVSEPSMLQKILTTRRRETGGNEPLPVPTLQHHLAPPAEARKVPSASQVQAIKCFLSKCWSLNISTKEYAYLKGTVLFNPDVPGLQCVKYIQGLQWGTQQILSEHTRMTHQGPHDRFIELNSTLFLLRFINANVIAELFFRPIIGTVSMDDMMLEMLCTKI
SMARCA2 activ: SMARCA2 function activation, primary screen; MG213 cells, MMTV-luciferase reporter, dexamethasone, overnight; activation, % at 9.1 µM; actives 1% (n = 370,000); AID 652017; in the data active = activation above about 7.8%;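 also: 0% = vehicle wells and 100% = reference activator wells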
hcDAF-12 act: activators of H. contortus DAF-12 nuclear receptor; HEK293 hcDAF-12 lit1-tk-luc reporter, luminescence; 0% DMSO, 100% Δ7-dafachronic acid; actives 1.4% (n = 370,000); activation, % at 6.8 µM;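 active = activation above the mean of all tested compounds plus 3 SD, cut at about 5.5% in these data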;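 also: 100% = response to 3 µM Δ7-dafachronic acid high control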
* hit, by the source's call. Compounds with a hit are over-represented: about 4.8% of the library has one in this group of screens.

How did CCCc1cc(C(=O)Nc2cc(OC)c(Cl)cc2OC)no1 do in these assays?
ssDAF12 agonist: 1; hgDAF-12 ag: -2; DAX1 inh-1: 0; DAX1 inh-2: 2; SMARCA2 activ: 1; hcDAF-12 act: 6.5*

How did c1ccc(Nc2c(-c3ccco3)nc3ccccn23)cc1 do in these assays?
ssDAF12 agonist: 0; hgDAF-12 ag: -4; DAX1 inh-1: 0; DAX1 inh-2: -1; SMARCA2 activ: 1; hcDAF-12 act: 6.0*

What do the screens show for `Cc1ccc(N2C(=O)CC(Cn3nc(C)cc3C)C2=O)cc1` (stereo not given)?
ssDAF12 agonist: -1; hgDAF-12 ag: 1; DAX1 inh-1: 1; DAX1 inh-2: -1; SMARCA2 activ: -3; hcDAF-12 act: 0

How did CCc1ccc(Nc2ncc3c(n2)CC(C)CC3=O)cc1 (stereo not given) do in these assays?
ssDAF12 agonist: 0; hgDAF-12 ag: 10; DAX1 inh-1: 3.8*; DAX1 inh-2: 1; SMARCA2 activ: 0; hcDAF-12 act: 1

How did CCOC(=O)CCc1cnccc1-c1cccc(OC)c1O do in these assays?
ssDAF12 agonist: -1; hgDAF-12 ag: 0; DAX1 inh-1: 0; DAX1 inh-2: 0; SMARCA2 activ: 0; hcDAF-12 act: -1

What do the screens show for `C(=N\Nc1ccccc1)/c1ccc(N2CCOCC2)cc1`?
ssDAF12 agonist: 1.2*; hgDAF-12 ag: 13*; DAX1 inh-1: 2; DAX1 inh-2: 2; SMARCA2 activ: 2; hcDAF-12 act: 4

How did Cc1ccc(C)c(NC(=O)C(=O)NCC2CCCN2S(=O)(=O)c2cccs2)c1 (stereo not given) do in these assays?
ssDAF12 agonist: -1; hgDAF-12 ag: 1; DAX1 inh-1: -3; DAX1 inh-2: -2; SMARCA2 activ: -3; hcDAF-12 act: -1

What do the screens show for `CSc1cccc(NC(=O)/C=C/c2ccccc2)c1`?
ssDAF12 agonist: 0; hgDAF-12 ag: 10; DAX1 inh-1: 1; DAX1 inh-2: 1; SMARCA2 activ: 1; hcDAF-12 act: 1

Results for COc1ccccc1NC(=O)Cc1cccc2ccccc12 ?
ssDAF12 agonist: -1; hgDAF-12 ag: -2; DAX1 inh-1: 0; DAX1 inh-2: -1; SMARCA2 activ: 0; hcDAF-12 act: -2

Results for O=C(Nc1cccc(Cl)c1)c1cnccn1 ?
ssDAF12 agonist: 0; hgDAF-12 ag: 3; DAX1 inh-1: 0; DAX1 inh-2: 0; SMARCA2 activ: 3; hcDAF-12 act: -1

How did Cc1ccc(C(=O)Nc2nc(C)c(C(=O)N(C)C)s2)o1 do in these assays?
ssDAF12 agonist: -1; hgDAF-12 ag: 2; DAX1 inh-1: 4.4*; DAX1 inh-2: 2; SMARCA2 activ: 4; hcDAF-12 act: 2

Results for O=C1c2ccccc2C(=O)C1c1ccncc1 ?
ssDAF12 agonist: 0; hgDAF-12 ag: 8; DAX1 inh-1: 4.0*; DAX1 inh-2: 0; SMARCA2 activ: 7; hcDAF-12 act: 5.6*

What do the screens show for `COCCN1C(=O)C(=O)/C(=C(/O)c2cccc(S(=O)(=O)N(C)C)c2)C12C(=O)N(C)c1ccccc12` (stereo not given)?
ssDAF12 agonist: -1; hgDAF-12 ag: 1; DAX1 inh-1: 1; DAX1 inh-2: 1; SMARCA2 activ: 2; hcDAF-12 act: 0

Results for Clc1ccc(-n2ncc3c(NCc4ccco4)ncnc32)cc1 ?
ssDAF12 agonist: 0; hgDAF-12 ag: 13*; DAX1 inh-1: 0; DAX1 inh-2: 1; SMARCA2 activ: 2; hcDAF-12 act: 4

How did CCN(Cc1nc(-c2cccc(Cl)c2)no1)CC1CCCO1 (stereo not given) do in these assays?
ssDAF12 agonist: -1; hgDAF-12 ag: 1; DAX1 inh-1: 0; DAX1 inh-2: 0; SMARCA2 activ: -3; hcDAF-12 act: 0

What do the screens show for `NC(=O)C1CC(=O)N(c2ccc(OCc3ccc(F)cc3)cc2)C1` (stereo not given)?
ssDAF12 agonist: 0; hgDAF-12 ag: 10; DAX1 inh-1: 1; DAX1 inh-2: 4.7*; SMARCA2 activ: 6; hcDAF-12 act: 1

What do the screens show for `OC[C@H]1O[C@@H](c2nc(-c3cccc4ccccc34)no2)[C@H](O)[C@@H]1O`?
ssDAF12 agonist: 0; hgDAF-12 ag: 13*; DAX1 inh-1: 1; SMARCA2 activ: 2; hcDAF-12 act: 1

How did Cc1ccc(-n2c(COc3c(C)cccc3C)nnc2SCC(=O)Nc2nccs2)cc1 do in these assays?
ssDAF12 agonist: -1; hgDAF-12 ag: -1; DAX1 inh-1: -1; DAX1 inh-2: 1; SMARCA2 activ: 0; hcDAF-12 act: -1

How did O=C(CCCC(=O)N1CCN(c2ccccc2F)CC1)N1CCN(c2ccccc2F)CC1 do in these assays?
ssDAF12 agonist: -1; hgDAF-12 ag: -1; DAX1 inh-1: 1; DAX1 inh-2: 2; SMARCA2 activ: -3; hcDAF-12 act: -2

What do the screens show for `COCCNc1nc(Oc2ccc(NC(C)=O)cc2)c2sc(-c3ccccc3)cc2n1`?
ssDAF12 agonist: -1; hgDAF-12 ag: 1; DAX1 inh-1: 0; SMARCA2 activ: 0; hcDAF-12 act: -1

How did Cc1ccc2c(CC(=O)Nc3sccc3C(N)=O)coc2c1 do in these assays?
ssDAF12 agonist: -1; hgDAF-12 ag: 6; DAX1 inh-1: 1; DAX1 inh-2: 1; SMARCA2 activ: 4; hcDAF-12 act: 3

Results for CCN(CC)CCN1C(=O)C(=O)/C(=C(/O)c2ccc(F)cc2)C1c1cccnc1 (stereo not given) ?
ssDAF12 agonist: -1; hgDAF-12 ag: 0; DAX1 inh-1: 0; DAX1 inh-2: 5.0*; SMARCA2 activ: -1; hcDAF-12 act: -1

How did COc1ccc(C(=O)NCC(=O)N2CCN(c3ccccc3)CC2)cc1 do in these assays?
ssDAF12 agonist: 0; hgDAF-12 ag: -2; DAX1 inh-1: 0; DAX1 inh-2: 1; SMARCA2 activ: -1; hcDAF-12 act: -1

Results for O=C(NS(=O)(=O)c1ccc2ccc(S(=O)(=O)NCCSc3ccccc3)cc2c1)c1cccc2ccccc12 ?
ssDAF12 agonist: 0; hgDAF-12 ag: 2; DAX1 inh-1: 1; SMARCA2 activ: -3; hcDAF-12 act: -2

How did O=[N+]([O-])c1ncccc1OCc1ccc(Br)cc1F do in these assays?
ssDAF12 agonist: 0; hgDAF-12 ag: 11*; DAX1 inh-1: 0; DAX1 inh-2: 0; SMARCA2 activ: 4; hcDAF-12 act: 1

How did COCCn1c(C)cc(C(=O)CSc2nc3ccccc3s2)c1C do in these assays?
ssDAF12 agonist: -2; hgDAF-12 ag: -7; DAX1 inh-1: -1; DAX1 inh-2: -3; SMARCA2 activ: -8; hcDAF-12 act: -2

Results for COc1ccc(NC(=O)C(c2ccnc3ccccc23)n2c(=O)c(-c3ccccc3)nc3ccccc32)cc1 (stereo not given) ?
ssDAF12 agonist: 0; hgDAF-12 ag: -1; DAX1 inh-1: -1; SMARCA2 activ: -4; hcDAF-12 act: 5.6*

How did CCOc1ccccc1-n1nnnc1SCc1nc2ccccc2s1 do in these assays?
ssDAF12 agonist: 3.6*; hgDAF-12 ag: 6; DAX1 inh-1: 2; DAX1 inh-2: 1; SMARCA2 activ: 2; hcDAF-12 act: 4
